Experimental data as given in ChEMBL document CHEMBL3433997, “St. Jude Leishmania screening dataset” (2016).

Assays:
Format in all cases: functional
[1] = target: Solute carrier family 2, facilitated glucose transporter member 1 (Homo sapiens) (UniProt P11166); assay: ST_JUDE_LEISH: Cytotoxicity at 2uM final concentration against transgenic Leishmania Mexicana promastigotes LmGLUT1 that are glucose transport deficient and complemented with the human glucose transporter GLUT1. Activity is measured by DNA content using SYBR green in vitro
Solute carrier family 2, facilitated glucose transporter member 1 (Homo sapiens), sequence (P11166 whole entry): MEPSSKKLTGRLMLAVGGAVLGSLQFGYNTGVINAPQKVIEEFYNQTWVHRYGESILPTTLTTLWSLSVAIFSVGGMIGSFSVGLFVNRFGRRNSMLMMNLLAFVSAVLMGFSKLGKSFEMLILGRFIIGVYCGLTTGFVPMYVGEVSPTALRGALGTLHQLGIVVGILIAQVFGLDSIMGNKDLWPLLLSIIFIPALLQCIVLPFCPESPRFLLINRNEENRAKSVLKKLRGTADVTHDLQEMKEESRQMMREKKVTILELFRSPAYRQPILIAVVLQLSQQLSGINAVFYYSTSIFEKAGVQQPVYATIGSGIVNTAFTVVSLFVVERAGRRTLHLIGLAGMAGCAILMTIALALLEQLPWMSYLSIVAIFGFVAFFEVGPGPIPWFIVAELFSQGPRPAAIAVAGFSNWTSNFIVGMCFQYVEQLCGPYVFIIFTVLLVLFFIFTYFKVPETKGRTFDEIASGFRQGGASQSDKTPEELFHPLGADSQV

[2] = target: Hexose transporter 1 (Plasmodium falciparum) (UniProt O97467); assay: ST_JUDE_LEISH: Cytotoxicity at 2uM final concentration against transgenic Leishmania Mexicana promastigotes LmPfHT that are glucose transport deficient and complemented with the Plasmodium falciparum hexose transporter. Activity is measured by DNA content using SYBR green in vitro
[3] = target: Glucose transporter (Leishmania mexicana) (UniProt O61059); assay: ST_JUDE_LEISH: Cytotoxicity at 2uM final concentration against transgenic Leishmania Mexicana promastigotes LmGT2 that are glucose transport deficient and complemented with the L. Mexicana glucose transporter 2. Activity is measured by DNA content using SYBR green in vitro

Structure (SMILES)	inhibition [1] [%]	inhibition [2] [%]	inhibition [3] [%]
O=C1OC2(CN1CC1CCN(Cc3ccc(O)c(Cl)c3)CC1)c1ccccc1-c1ccccc12	8.04	6.3	3.94
O=S(=O)(NCCN1CCCC1)c1cccc(-c2ccc(CNCc3ccsc3)cc2)c1	2.71	1.13	3.02
S=C(NCCCCCN1CCC(c2c[nH]c3ccccc23)CC1)Nc1cccc(I)c1	0.7	1.62	-1.76
C#CCOc1ccc(N2C(N)=NC(N)=NC2(C)C)cc1	2.23	1.16	-0.42
CCCCCCCCc1nc(C)c(Br)c(O)c1Br	3.91	5.98	0.8
CN1CCCN(Cc2cccc(-c3ccc(NC(=O)c4cccc(Cl)c4)cc3)c2)CC1	71.1	80	69.1
NC(=O)c1cccc(CN2Cc3ccccc3OC3(CCN(Cc4c[nH]c5cnccc45)CC3)C2)c1	0.63	1.28	0.09
COc1cccc(C(=O)C2CC2CN(C)CCC(O)c2ccc(Cl)c(Cl)c2)c1 (centres undefined)	3.35	3.48	4.04
Cc1cc(C(F)(F)F)cc(-n2ncc(-c3ccc(C(=O)NCc4ccccc4N)cc3)c2N)n1	104	98.5	57.5
CC(=O)Nc1nc(N)c2c(ccc3c2ccn3CC(C)C)n1	-2.54	-0.46	-0.95
Oc1cc(Nc2ccnc3cc(-c4ccc(CN5CCCCC5)o4)c(Cl)cc23)c(Cl)cc1F	1.26	1.8	1.57
CC(=O)Nc1nc(C(=O)Nc2ccc(-c3cccc(-c4nc5cc(F)ccc5[nH]4)c3)cc2)cs1	2.47	2.89	3.35
CN1CC[C@@H](Oc2cc(NC(=O)Nc3ccc(Cl)c(C(F)(F)F)c3)ccc2Cl)C1	0.88	0.12	0.51
